Screens (PubChem BioAssay)
Most compounds without a hit are left out; they make up all but 6.5% or so of the library.
TGFb inhibitor: qHTS for Inhibitors of TGF-b; HepG2 CAGA-GFP TGF-b/SMAD3 reporter, GFP fluorescence, 18 h; TGF-beta stimulated, 500 pg/mL final; Potency, µM (doses to about 46.1 µM), for inactives: at the highest dose activity, negative = inhibition, actives largely listed as inhibitors; 410,000 tested, 1.2% active; AID 588855, 2011; also: potency is read from the fitted curve at half-maximal effect; % is scaled to controls: 0 for no effect and ±100 for the full control effect; nearly all actives have a fitted effect of over 65% in size
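HEPG2 CAGA-GFP cells (1000/well, DMEM with 1% FBS) were pre-incubated 2 h at 37 degrees C, given compound by pin tool, then stimulated with TGF-beta at 500 pg/mL final for 18 h before per-cell GFP fluorescence imaging.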
HT1080 IDH1KD tx: qHTS for induction of synthetic lethality in tumor cells producing 2HG: qHTS for the HT-1080-IDH1KD cell line; HT-1080 IDH1 knockdown viability, ATP luminescence, 48 h; Potency, µM (top dose mostly 46.1 µM), for the others: at the highest dose activity, negative = toxicity, most hits filed as cytotoxic; 360,000 tested, 2% active; AID 686971, 2013;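 also: potency is read from the fitted curve at half-maximal effect; 0% = DMSO wells and -100% = cell-free medium wells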
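Cytotoxicity counter-line: IDH1KD HT-1080, 48 h, CellTiter-Glo. Curves classed by r2, magnitude and activity.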
HT1080NT lethal: qHTS for induction of synthetic lethality in tumor cells producing 2HG: qHTS for the HT-1080-NT fibrosarcoma cell line; Potency, µM (titrated, usually from 46.1 µM), for inactives: top-dose activity, negative = less viability, hits mostly cytotoxic; 360,000 tested, 1.6% active; AID 686970, 2013; HT-1080-NT fibrosarcoma viability, CellTiter-Glo ATP luminescence, 48 h;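 also: NT is the 2HG producing partner of a matched IDH1 knockdown line; potency is read from the fitted curve at half-maximal effect; 0% = DMSO-treated cells and -100% = media-only wells without cells; nearly all actives have a fitted effect of over 55% in size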
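HT-1080-NT; 750 cells/well; 5% FBS RPMI; 48 h compound, 37 degrees C; CellTiter-Glo luminescence; curve fitting and curve-class assignment.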
Giardia killer: Small Molecules that selectively kill Giardia lamblia: qHTS. Giardia lamblia trophozoite viability. activity change, % at 7.66 µM, hits read low. 340,000 tested, 0.15% active; in the data active = activity change below about -80%; inconclusive = between about -30% and that limit;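 also: parasites exposed to compound for two days anaerobically before the ATP read; % is scaled to controls: 0 for no effect and ±100 for the full control effect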
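Compounds were tested on trophozoites seeded at 100 cells/well and held 48 hrs at 37 deg C anaerobically. An ATP-based luminescent kit measured the remaining live cells.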
HepG2 tox: qHTS for Inhibitors of TGF-b: Cytotox Counterscreen; HepG2 CAGA-GFP viability, ATP luminescence, 18 h; Potency, µM (top dose mostly 46.1 µM), for the others: at the highest dose activity change, negative = cytotoxicity, usual class: cytotoxic; 410,000 tested, 0.76% active; also: potency is read from the fitted curve at half-maximal effect
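CellTiter-Glo luminescence gave cytotoxicity after 18 hours at 37 degrees C. The cells were HepG2 CAGA-GFP in 1% FBS DMEM, stimulated with 500 pg/mL TGF-beta after compound addition. %Activity was normalised to no-cell wells (complete cell-killing) and DMSO (no toxicity), and curves were fitted and classified.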
IL-1B inflam inh: qHTS for Inhibitors of Inflammasome Signaling: IL-1-beta AlphaLISA Primary Screen | THP-1 LPS/ATP IL-1B secretion, AlphaLISA, 16 h; stronger effect = lower value | activity change, % at 57.5 µM | 360,000 tested, 4.7% active | AID 743279, 2014; in the data active = activity change below about -50%; inconclusive = mostly about -30% to -49%; also: % is scaled to controls: 0 for no effect and ±100 for the full control effect
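THP-1 cells pretreated 1 hr with compounds (up to 57.5 uM final), then stimulated with LPS (250 ng/mL final) plus ATP (1.25 mM final); secreted IL-1B measured by AlphaLISA after 16 hr, decreased signal indicating inhibition.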
An asterisk follows results filed as active; ? = inconclusive; / = no result shown. Unless noted, calls follow the shape of the dose curve; as a rule, active = well fitted curve in the direction sought with a large enough effect; inconclusive = small, poorly fitted or top-dose-only effect, or another doubt; inactive = no such curve, though single readings can be large; an effect the other way counts as inactive or inconclusive.

SMILES	TGFb inhibitor	HT1080 IDH1KD tx	HT1080NT lethal	Giardia killer	HepG2 tox	IL-1B inflam inh
CCCN1CCc2c(sc(NC(=O)c3ccc(S(=O)(=O)N4CCN(C(=O)OCC)CC4)cc3)c2C(N)=O)C1	1.0%	6.51µM*	7.31µM*	4.3	-60.9%	-98.1*
COc1ccc(OC)c(CNC(=O)c2nn(-c3ccc(OC)c(Cl)c3)c(=O)c3c2c2ccccc2n3C)c1	-1.2%	/	/	/	-19.6%	/
CCC(COC)NCc1cn(-c2ccc(OC)cc2)nc1-c1cccc(F)c1 (stereo unspecified)	-11.6%	?	?	1.3	-16.9%	-82.2*
CC(=O)N1c2ccc(S(=O)(=O)N3CCCC(C(=O)NCc4ccccc4Cl)C3)cc2CC1C (stereo unspecified)	?	-15.8%	-2.8%	-20.9	-16.5%	-55.1*
O=C1C(Cl)=C(Nc2cccc(O)c2)C(=O)N1Cc1ccccc1	?	?	?	21.1	23.1%	-98.2*
O=C(CN(Cc1ccccc1)C(=O)CCl)c1cccc(Br)c1	?	16.4µM*	20.6µM*	-3.3	-105.6%	-98.4*
Oc1c(Br)cc(Br)cc1C=Nc1ccc2c(c1)OCCO2	?	-13.1%	-15.1%	12.2	-9.8%	25.7
CS(=O)(=O)c1ccc(Sc2nc3ccccc3[nH]2)c([N+](=O)[O-])c1	?	-3.9%	-0.6%	-0.2	-3.3%	?
COC(=O)Cc1ccc(NC(=S)NCCSc2ccc(Cl)cc2)cc1	-11.4%	-11.6%	3.0%	6.6	-37.6%	-57.0*
CC(C)Cc1ccc(-c2cc3nc(NCCc4ccc(S(N)(=O)=O)cc4)ccn3n2)cc1	11.1%	23.1µM*	?	/	-32.4%	31.3
COc1ccc(OCCCC(=O)Nc2cccc(C(C)=O)c2)cc1	-5.3%	4.9%	0.1%	-21.3	-18.1%	8.2
OCCC1CN(Cc2cccn2-c2ncccn2)CCN1Cc1ccc(F)cc1 (stereo unspecified)	-19.8%	-0.5%	-4.3%	7.1	-17.4%	-22.4
COc1ccc2c(c1)c(CC(=O)Nc1cccc(F)c1C)c(C)n2C(=O)c1ccc(Cl)cc1	15.3%	/	/	/	-1.7%	/
O=C(Nc1ccncc1)Nc1ccc(Cl)cc1Cl	-18.1%	-20.5%	-2.5%	-28.0	-18.0%	/
CC(C)(C)c1nnc(NS(=O)(=O)c2cc(Cl)ccc2Cl)s1	-27.5%	-1.8%	-0.8%	-24.7	-5.0%	32.8
Cc1ccc(Cn2nnnc2CN2CCC(c3nc4ccc(Cl)cc4[nH]3)CC2)cc1	-24.2%	?	-11.1%	19.9	1.3%	-81.4*
COc1c(C)cccc1C(=O)Nc1ccc(N2CCN(S(C)(=O)=O)CC2)cc1	-1.9%	9.0%	7.3%	7.9	-13.8%	-5.0
Clc1cnc(N/N=C/c2cccs2)c(Cl)c1	-2.2%	-24.4%	-11.6%	-13.8	-37.2%	-8.8
COc1ccc(C(Nc2ccccn2)c2ccc3ccc(C)nc3c2O)cc1C (stereo unspecified)	?	/	/	/	-35.2%	/
OC[C@H]1O[C@@H](n2cnc3c(Nc4ccccc4)ncnc32)[C@H](O)[C@@H]1O	-5.9%	-8.8%	0.1%	2.7	-9.6%	-19.6
CCN(CC)C(=O)[C@H]1CC(CC(=O)NCC23CC4CC(CC(C4)C2)C3)C(=O)N2CCc3c([nH]c4ccc(OC)cc34)[C@]12C (stereo partly specified)	?	-28.7%	-29.8%	?	2.0%	-55.3*
CCCCNc1c(-c2cccc(SC(C)CC)c2)nc2ccc(Cl)cn12 (stereo unspecified)	?	-13.2%	0.0%	7.0	-19.6%	-1.6
COc1ccc(-n2cc(CNC3CCN(C)CC3)c(-c3cccc(F)c3)n2)cc1	?	20.6µM*	20.6µM*	4.4	11.2µM*	-62.8*
Cc1nn(Cc2ccc(F)cc2)c2sc(C(=O)Nc3nccs3)cc12	-19.7%	-19.2%	-27.4%	-0.2	-37.2%	19.7
CCCCNC(=S)Nc1ccc([N+](=O)[O-])cc1	11.2µM*	?	?	9.0	-47.8%	-74.3*
SMILES	TGFb inhibitor	HT1080 IDH1KD tx	HT1080NT lethal	Giardia killer	HepG2 tox	IL-1B inflam inh
CCC(C)(C(=O)Nc1ccc(OC)cc1)N(C)C(=O)Cn1nnnc1N (stereo unspecified)	6.3%	-3.9%	-0.4%	-25.3	2.2%	13.5
CCc1cc2c(Sc3nc4ccccc4s3)ncnc2s1	0.0%	?	5.17µM*	-2.0	-18.3%	?
O=C(O)c1ccc(/C=N\Nc2ccc(S(=O)(=O)N3CCOCC3)cc2[N+](=O)[O-])cc1	-0.1%	9.3%	1.7%	3.6	13.5%	2.9
O=C(c1ccccc1)c1c2c(cc3sc4ccccc4[n+]13)-c1cccc3cccc-2c13	94.3%	?	?	0.4	-41.8%	-108.4*
CN(C)CCNc1ncnc2c1ncn2[C@H]1CN(Cc2ccc(-c3ccccc3)cc2)C[C@@H](CO)O1	15.8µM*	20.6µM*	6.51µM*	/	-87.5%	-5.1
COc1cccc(-c2coc3cc4oc(=O)c(CCC(=O)O)c(C)c4cc23)c1	0.5%	-8.9%	-13.5%	-3.9	-6.5%	35.9
Cc1ccc(C(CNC(=O)C(=O)Nc2ccc3c(c2)OCCO3)N2CCN(C)CC2)cc1 (stereo unspecified)	-20.5%	11.4%	8.6%	14.8	-19.5%	?
CN(C)c1ccc(-c2nn3c(-c4cccnc4)nnc3s2)cc1	30.2%	8.8%	16.6%	-3.3	3.9%	-13.8
C=CC[C@H](CC(=O)N(CCO)Cc1ccccc1)C(=O)N[C@H](COC(=O)[C@@H](CC=C)CC(=O)OC(C)(C)C)Cc1c[nH]c2ccccc12	?	?	?	-12.0	-20.2%	-64.5*
O=C(Nc1cccc(Br)c1)c1ccc(CN2CCc3ccccc3C2)cc1	?	?	16.4µM*	4.9	-18.1%	0.0
COc1ccc(CNC(=O)CCS(=O)(=O)c2ccc(Br)cc2)cc1	3.8%	15.8%	16.4%	18.1	8.6%	2.1
COc1ccc(C(=O)NCCS(=O)(=O)N2CCc3ccccc3C2)c(OC)c1	-6.4%	7.4%	14.5%	7.0	1.4%	0.7
COc1ccc(CN(C)C(=O)c2ccc(OCC(=O)Nc3cccc(C(F)(F)F)c3)c(OC)c2)c(OC)c1	?	-25.2%	?	-7.4	-3.4%	-76.9*
CCCCc1c(Cc2cccc(F)c2)ncn1CCc1ccccc1OC	/	?	16.4µM*	/	/	0.0
Cc1ccc2nc(NC(=O)c3ccccn3)sc2c1	0.2%	2.31µM*	14.6µM*	?	-51.4%	-101.9*
